Screening data: PubChem BioAssay, National Center for Advancing Translational Sciences (NCATS)
Vaccinia Venus – inhibitors of vaccinia virus (Venus reporter) | Vaccinia virus Venus reporter expression, fluorescence | Potency, µM (titrated, usually from 36.5 µM), hits mostly inhibitors | 330,000 tested, 0.46% active | AID 720580; calls by dose curve; tested in A549 cells; also: nearly all actives have a fitted effect of over 30% in size
VACV mCherry inh – inhibitors of vaccinia virus infection (mCherry reporter signal) | Vaccinia virus mCherry reporter infection, fluorescence | AID 720579 | Potency, µM (doses to about 36.5 µM), actives largely listed as inhibitors | 310,000 tested, 0.63% active; calls by dose curve; tested in A549 cells; also: nearly all actives have a fitted effect of over 35% in size
FMDV inh – foot and mouth disease virus antiviral activity. FMDV antiviral cell-based qHTS. Potency, µM (series often up to 57.9 µM), usual class: inhibitors. 410,000 tested, 1.2% active; calls by dose curve; tested in HEK293T cells; also: read-out not given here; nearly all actives have a fitted effect of over 45% in size
HCV inh – blocks hepatitis C virus | Huh7.5.1 HCVcc-Cre infection, luciferase reporter, 44 h | Potency, µM (series often up to 41.8 µM), most hits filed as inhibitors | 340,000 tested, 3.4% active; active = well fitted inhibition curve with a large enough effect; inconclusive = small, poorly fitted or top-dose-only effect, or another doubt; inactive = no such curve, though single readings can be large or run the other way
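Whole-lifecycle infectious HCVcc-Cre system; cells 1,000/well, compound then virus (~0.5 moi) added 4 h after plating, 44 h culture. Luciferase read 15 sec following 15 min substrate incubation, room temp.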
Marburg entry inh – blocks Marburg virus binding to or entry into cells. Marburg virus pseudotyped entry inhibition, cell reporter. Potency, µM (top dose mostly 37.8 µM), hits mostly inhibitors. 300,000 tested, 1.8% active. AID 540276; calls by dose curve; tested in HEK293 cells
Lassa entry inh – blocks Lassa virus binding to or entry into cells; 300,000 tested, 1.2% active; AID 540256; Lassa virus pseudotype entry inhibition, cell reporter; Potency, µM (series often up to 37.9 µM), actives largely listed as inhibitors; calls by dose curve; tested in HEK293 cells; also: nearly all actives have a fitted effect of over 50% in size
Numbers stand for hits; – = inactive; ? = inconclusive; · = not tested or not shown; [ ] = remark or other dose. A selection: hits, their analogues and other compounds. The true share with any hit is near 5.3%.

SMILES	Vaccinia Venus	VACV mCherry inh	FMDV inh	HCV inh	Marburg entry inh	Lassa entry inh
COc1ccc2c(c1)CCC1[C@@H]2CCC2(C)[C@@H](NCCCCCCN3C(=O)C=CC3=O)CC[C@@H]12 (some centres not stated)	·	·	–	·	·	·
CCN1C(=O)[C@H]2[C@H]3[C@H](O)[C@H](O)C/C(=N\NC(=O)OCc4ccccc4)[C@@H]3CC[C@H]2C1=O	·	·	·	·	–	·
COc1ccc(NC(=O)NNC(=O)C(C)Oc2ccc(C(C)C)cc2)c(OC)c1 (configuration not stated)	·	·	–	–	·	·
Cc1cc(C)nc(NC(=O)/C=C/c2ccccc2Cl)c1	–	–	–	?	–	–
Cc1ccc(Cc2c(C)nc3nc(SCC(=O)NCCCN4CCOCC4)nn3c2C)cc1	–	–	–	–	8.9µM	–
COc1ccc(C(=O)CN2C(=O)c3ccccc3S2(=O)=O)cc1	–	–	5.6µM	–	?	?
COC(=O)[C@@H]1CCCN1Cc1ccc2c(c1)CN(Cc1cccn1-c1ncccn1)CCO2	–	–	?	·	·	·
O=C(CSc1nnc(-c2cc(-c3cccs3)nc3ccccc23)o1)NC1CCCCC1	?	·	–	–	–	–
Cc1ccc(-n2nc3c(=O)n(C(C)C(=O)NCCC4=CCCCC4)nc(C)c3c2C)cc1 (configuration not stated)	·	·	14µM	10µM	·	·
COC(=O)C1=C(N)Oc2cc(N(C)C)ccc2C1c1ccccc1OC (configuration not stated)	?	?	–	6.31µM	?	?
CC(C)c1c(C(=O)N/N=C/c2ccc(C(F)(F)F)cc2)nnn1-c1nonc1N	·	·	–	5.62µM	·	·
Cc1ccc2c(c1)nnn2C1CCN(S(=O)(=O)c2ccc(C(=O)N(C)C3CCCCC3)cc2)CC1	·	·	–	13µM	?	?
Cc1cccc(-c2cc3nc4c(c(N5CCC6(CC5)OCCO6)n3n2)CCCC4)c1	–	–	–	10µM	?	–
O=c1[nH]c2ccccc2n1C1CCN(C(CCc2ccccc2)c2nnnn2C2CCCCC2)CC1 (configuration not stated)	?	?	28µM	·	·	·
COc1ccc(-c2[nH]c(-c3ccc4c(c3)OCO4)nc2-c2ccccc2)cc1	·	·	?	?	–	?
COc1ccc([N+](=O)[O-])cc1NC(=S)NC(NC(=O)Cc1ccc(OC)c(OC)c1)C(Cl)(Cl)Cl (configuration not stated)	·	·	–	7.9µM	?	?
COc1ccc([N+](=O)[O-])cc1NC(=O)C(C)Sc1ccccc1 (configuration not stated)	–	–	–	?	–	–
COc1ccc2cc([C@H](C)CO)ccc2c1	?	–	–	·	·	·
COc1ccc(OC)c(NC(=O)C(C)Oc2ccc(Br)cc2)c1 (configuration not stated)	–	–	–	11µM	–	–
COc1ccc(OC)c(/C=C2\Cc3ccccc3C2=O)c1	–	–	·	·	·	·
CC(=O)O[C@@H]1C[C@H]2C(C)(C)C(=O)C=C[C@]2(C)[C@H]2CC[C@@]3(C)[C@H](c4ccoc4)OC(=O)[C@H]4O[C@]43[C@@]21C	?	7.9µM	16µM	?	?	18µM
COc1cc(-c2c(OC)cccc2OC)cc2c1OCCN(C(=O)CCC(=O)c1ccc(F)cc1)C2	–	–	–	·	·	·
Cc1ccnc(NC(=O)/C=C/c2ccccc2Cl)c1	–	–	?	?	2.59µM	?
C/C(=N\O)c1ccc(Cl)c(Cl)c1	–	–	–	–	–	–
CCN(C(=O)c1coc(=O)c2ccccc12)c1ccccc1C	–	–	–	·	?	–
SMILES	Vaccinia Venus	VACV mCherry inh	FMDV inh	HCV inh	Marburg entry inh	Lassa entry inh
Cc1c(C(=O)NCC(C)(C)CN(C)C)cnn1-c1nccc(-c2ccccc2F)n1	–	–	–	·	·	·
CC(C)(C)c1nnc(N/N=C/c2ccccc2O)n(N)c1=O	?	2.8µM	–	?	?	?
CC(C)(C)c1ccc(S(=O)(=O)N2CCN(c3nc(-c4ccccc4)nc4ccccc34)CC2)cc1	–	–	·	·	·	·
Cc1ccc(C)c(-n2nnnc2Sc2nnnn2-c2ccccc2)c1	·	·	16µM	11µM	15µM	?
Cc1cccc(C)c1OC[C@H](O)CNS(=O)(=O)c1ccccc1C(=O)N1CCOCC1	·	·	·	·	–	·
CO[C@H]1C[C@@H]2CC[C@@H](C)[C@@](O)(O2)C(=O)C(=O)N2CCCC[C@H]2C(=O)OC([C@H](C)C[C@@H]2CC[C@@H](O)[C@H](OC)C2)CC(=O)[C@H](C)/C=C(\C)[C@@H](O)[C@@H](OC)C(=O)[C@H](C)C[C@H](C)/C=C/C=C/C=C/1C (some centres not stated)	–	–	–	·	·	·
Cc1cccc(OCC(=O)Nc2ccc3c(c2)nc(CN2CCCCC2)n3C)c1	–	–	13µM	?	?	?
Cc1cccc(CSc2nnc(N)n2-c2ccccc2)c1	·	·	–	–	–	–
CC(=O)N1CCN(c2nc(-c3ccco3)c3c(c2C#N)CC(C)(C)SC3)CC1	–	–	?	13µM	–	–
CC(C)(C)n1nnnc1C(C1CC1)N1CCC(n2c(=O)[nH]c3ccccc32)CC1 (configuration not stated)	–	–	–	·	·	·
Cc1c(C(=O)NCC2Cc3cccc(-c4cncnc4)c3O2)c(-c2ccccc2)nn1-c1ccccc1 (configuration not stated)	–	–	–	·	·	·
Cc1ccc(OCCN2CCN(c3nc(NCc4ccco4)c4ccccc4n3)CC2)cc1	?	?	–	11µM	?	?
CCn1c(=O)c(C(=O)CN(C)Cc2ccc(F)cc2)c(N)n(Cc2ccccc2)c1=O	–	–	–	–	10µM	–
CC1CC2=C(NC(=S)NC2c2cccc(F)c2)/C(=C/c2cccc(F)c2)C1 (configuration not stated)	?	?	?	10µM	?	·
COc1ccc2oc(C)c(C(=O)c3ccccc3)c2c1	–	–	–	–	–	–
CC(/C=N/NC(=O)c1nnn(-c2nonc2N)c1C(C)C)=C\c1ccccc1	·	·	–	10µM	·	·
N#Cc1c2ccc(OCC(=O)NCc3ccco3)cc2n2ccccc12	–	–	–	?	–	–
CCOC(=O)c1sc(NC(=O)CCN2CCN(CC)CC2)c(C(=O)OCC)c1C	–	–	–	10µM	?	–
O=C(C[n+]1cccc(Br)c1)c1ccc(I)cc1	–	–	·	·	·	·
COc1ccc([N+](=O)[O-])cc1NC1CCCCC1	·	·	–	11µM	–	?
Cc1ccc(/C=C2\CC(C)CC3=C2NC(=S)NC3c2ccc(C)cc2)cc1 (configuration not stated)	–	?	–	?	?	–
COc1cccc(OCc2cc(C3Nc4ccccc4C(=O)N3c3ccccc3)ccc2OC)c1 (configuration not stated)	–	–	·	·	·	·
O=C(N/N=C/c1cc([N+](=O)[O-])ccc1Cl)c1cc(-c2ccccc2)nc2ccccc12	·	·	?	–	·	·
c1ccc(CC[n+]2ccncc2)cc1	–	–	·	·	·	·
CC[n+]1ccccc1/C=C1\Sc2ccc(C)cc2N1C	·	·	?	6.3µM	·	·
